From the supplement of paper PMC7411054
Where a name gives a salt, the structure may show the parent alone.

Key:
Assay in all cases: lowest phenotypically active concentration; higher = less potent
Settings in all cases: treatment time: 24 h
[1] = system: A549-ACTB-RAB5A
Procedure, shortened: (§1)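 The reporter lines, fifteen in total and built by gene editing in A549, HepG2 and WPMY1 cells, used BFP for segmentation alongside GFP and RFP/FusionRed markers. Each was treated at 0.3, 1, 3 or 9 µM for 24 h in four wells and then imaged live, with live-cell features normalised to solvent control wells. Deviation meant ≥3 of 4 wells beyond the 95th percentile of control Euclidean distances; reproducibility meant a median replicate Pearson correlation above the 95th percentile of non-replicates. Only conditions meeting both were scored as phenotypically active.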

[2] = system: A549-CANX-COX4
Procedure, shortened: as §1

[3] = system: A549-TP53BP1-CLTA
Procedure, shortened: as §1

[4] = system: A549-TUBA1B-RELA
Procedure, shortened: as §1

[5] = system: HepG2-ACTB-RAB5A
Procedure, shortened: as §1

[6] = system: HepG2-TP53BP1-CLTA
Procedure, shortened: as §1

[7] = system: HepG2-TUBA1B-RELA
Procedure, shortened: as §1

[8] = system: WPMY1-ACTB-RAB5A
Procedure, shortened: as §1

[9] = system: WPMY1-CANX-COX4
Procedure, shortened: as §1

[10] = system: WPMY1-TUBA1B-RELA
Procedure, shortened: as §1

Measured: lowest phenotypically active concentration

COc1ccc2c(c1)/C(=C/c1c[nH]cn1)C(=O)N2
3 µM: [8]
1 µM: [1] | [2] | [3] | [4] | [5] | [6] | [7] | [9] | [10]

CC[C@@H]1C=CC=CC[C@H](C)[C@@H](O)[C@](C)(O)C(=O)[C@H](C)[C@@H](O)[C@H](C)C(=O)[C@H](C)[C@@H](O)[C@H](C)C=CC(=O)O[C@H]2[C@@H](C)[C@@H](CC1)O[C@@]1(CC[C@@H](C)[C@@H](C[C@H](C)O)O1)[C@@H]2C [Oligomycin A]
1 µM: [9]
≤ 0.3 µM: [1] | [2] | [3] | [4] | [5] | [6] | [7]

COc1ccc(C[C@H]2NC[C@H](O)[C@H]2OC(C)=O)cc1 [Anisomycin]
≤ 0.3 µM: [1] | [2] | [3] | [4] | [5] | [6] | [7] | [8] | [9] | [10]

O=C1NC(=O)c2c1c1c3ccccc3n3c1c1c2c2ccccc2n1C1CCC3O1
3 µM: [8]
≤ 0.3 µM: [1] | [4]
9 µM: [6] | [9]

C[C@@H]1CC[C@H]2[C@@H](C)C(=O)O[C@@H]3O[C@@]4(C)CC[C@@H]1[C@]32OO4 [Artemisinin]
1 µM: [6]
3 µM: [1] | [3] | [5]
≤ 0.3 µM: [4] | [7] | [8] | [9] | [10]

CCn1cnc2c(Nc3cccc(Cl)c3)nc(N[C@H]3CCCC[C@H]3N)nc21
1 µM: [1] | [3] | [4] | [5] | [6] | [7] | [9] | [10]
3 µM: [2] | [8]

CN1CCC2=C[C@H](O)[C@H]3OC(=O)c4cc5c(cc4[C@H]3[C@@H]21)OCO5 [Hippeastrine hydrobromide]
9 µM: [1]

CC[C@H]1CN2CCc3cc(OC)c(OC)cc3[C@@H]2C[C@@H]1C[C@H]1NCCc2cc(OC)c(OC)cc21 [emetine]
≤ 0.3 µM: [1] | [2] | [3] | [4] | [5] | [6] | [7] | [8] | [9] | [10]

CC(C)C[C@H]1C(=O)N2CCC[C@H]2[C@]2(O)O[C@](NC(=O)[C@@H]3C=C4c5cccc6[nH]c(Br)c(c56)C[C@H]4N(C)C3)(C(C)C)C(=O)N12 [bromocriptine]
9 µM: [3] | [5] | [6] | [7]

C[C@H]1CCCC=C[C@@H]2C[C@H](O)C[C@H]2[C@H](O)C=CC(=O)O1 [brefeldin-a]
≤ 0.3 µM: [2] | [3] | [5] | [6] | [7] | [8] | [9] | [10]

COc1cc2c(cc1O)C[C@H]1c3c(cc(O)c(OC)c3-2)CCN1C [Boldine]
9 µM: [4] | [5]

C[C@@H](CO)NC(=O)[C@@H]1C=C2c3cccc4[nH]cc(c34)C[C@H]2N(C)C1 [Ergobasine]
9 µM: [3] | [9]

C/C=C(/C)C(=O)O[C@H]1CC[C@@]2(C)[C@@H]3CC[C@H]4[C@]5(O)C[C@H](O)[C@@]6(O)[C@@H](CN7C[C@@H](C)CC[C@H]7[C@@]6(C)O)[C@]5(O)C[C@@]42O[C@]13O [Veratrine]
9 µM: [7]

C[C@H](N)Cc1ccccc1 [dextroamphetamine]
3 µM: [1] | [4]

O=C1NC(=S)N(c2cccc(Br)c2)C(=O)/C1=C/c1ccco1
3 µM: [8]
9 µM: [4] | [7] | [9] | [10]

C=C1C/C(=C\C)C(=O)O[C@@H]2CCN3CC=C(COC(=O)[C@]1(C)O)[C@H]23 [Seneciphylline]
9 µM: [6]

C[C@@H]1C[C@@H]([C@H](O)CC2CC(=O)NC(=O)C2)C(=O)[C@@H](C)C1 [Cycloheximide]
1 µM: [8]
3 µM: [6]
≤ 0.3 µM: [2] | [3] | [5] | [7] | [9] | [10]

O=C1C=C2C=C[C@@H]3C[C@@]2(O1)[C@H]1CCCCN31 [Securinine]
9 µM: [10]

CN1C(=O)CN=C(c2ccccc2)c2cc(Cl)ccc21 [diazepam]
9 µM: [5]

C[C@]12CC[C@H](O)C[C@H]1CC[C@@H]1[C@@H]2CC[C@]2(C)[C@@H](C3=CC(=O)OC3)CC[C@]12O [Digitoxigenin]
≤ 0.3 µM: [2] | [3] | [5] | [7] | [8] | [9] | [10]
1 µM: [6]

C[C@H]1CC[C@@H]2N(C1)C[C@H]1[C@@H]3C[C@H]4[C@@H](CC(=O)[C@H]5C[C@@H](O)CC[C@@]54C)[C@@H]3CC[C@H]1[C@]2(C)O [Imperialine]
≤ 0.3 µM: [8] | [9]

Cc1sc2c(c1C)C(c1ccc(Cl)cc1)=N[C@H](CC(=O)OC(C)(C)C)c1nnc(C)n1-2
9 µM: [5] | [10]

C[C@H]1C(=O)O[C@@H]2CCN3CC=C(COC(=O)[C@](C)(O)[C@]1(C)O)[C@H]23 [Monocrotaline]
3 µM: [4]

Cc1c(C(=O)c2cccc3ccccc23)c2cccc3c2n1[C@H](CN1CCOCC1)CO3 [WIN 55,212-2 mesylate]
9 µM: [8] | [9]

N[C@@H]1C[C@H]1c1cc(F)cc(F)c1OCc1ccccc1
9 µM: [8]

C=C(C)[C@H]1Cc2c(ccc3c2O[C@@H]2COc4cc(OC)c(OC)cc4[C@@H]2C3=O)O1 [Rotenone]
≤ 0.3 µM: [2] | [3] | [5] | [6] | [7] | [8]
1 µM: [9] | [10]
